Assay results taken from PubChem BioAssay AID602233 (National Center for Advancing Translational Sciences (NCATS), 2012).
The campaign covered roughly 380,000 compounds. About 170 (0.045%) were called active. The call rests on the fitted dose curve; in most records, active means well fitted inhibition curve with a large enough effect; inconclusive means small, poorly fitted or top-dose-only effect; inactive means no such curve, though single readings can be large or run the other way. Only a selection was taken, and actives are over-represented in it overall.

What follows are compounds tested against Phosphoglycerate kinase, glycosomal (Trypanosoma brucei brucei) (UniProt P07378) (assay: qHTS Assay to Find Inhibitors of Phosphoglycerate Kinase). Settings: PGK/GAPDH coupled, Kinase-Glo luminescence, 60 min; series mostly up to 57.5 µM.
Description: Several species of the Trypanosomatidae family of parasitic protozoans cause a spectrum of diseases throughout the tropical and subtropical world. Sleeping sickness, caused by two subspecies of Trypanosoma brucei, is endemic to areas of sub-Saharan Africa, while Chagas disease, a manifestation of Trypanosoma cruzi infection, is prevalent throughout Central and South America. In addition, many species of Leishmania are responsible for a range of cutaneous and visceral diseases, causing ulcers, destructive lesions and kalaazar, a lethal infection of the viscera. Collectively, these organisms infect 30 million people worldwide (~500 million live in endemic areas), and account for ~130,000 deaths annually. Given their debilitating and prevalent nature, trypanosomatid parasites impose a heavy medical, economic and social burden on entire populations, primarily in the developing world. The problem is further exacerbated by the fact that existing treatments have progressed little in the past 50 years, and current drugs show high toxicity and poor efficacy. […] Blood-stream stages of T. brucei are entirely dependent on glycolysis as a source of ATP, and the tricarboxylic acid cycle and oxidative phosphorylation are both repressed. Glycolysis in axenically cultured T. cruzi, representing the intracellular pathogenic stage, is also essential for these parasites. […] Previous studies have shown that the glycolytic enzyme, phosphoglycerate kinase (PGK), is a viable target for drugs to kill these parasites. […] NIH Molecular Libraries Probe Production Network [MLPCN] NIH Chemical Genomics Center [NCGC] MLPCN Grant: R03 MH093212 PI Name: Malcolm Walkinshaw, University of Edinburgh
3ul of substrate/PGK buffer (columns 1,2,5-48) are dispensed into Greiner white solid bottom 1536-well assay plates; columns 3-4 receive only TEA buffer as 0x PGK controls. Compounds are then transferred via Kalypsys pin tool equipped with 1536-pin array (10nl slotted pins, V&P Scientific, San Diego, CA). Following addition of compound, 1ul of GAPDH (100nM final concentration, all columns) is added to initiate the reaction (this upstream coupling enzyme is necessary for in-well production of PGK substrate, 1,3-bisphosphoglycerate (1,3-BPG), which is unstable and not commercially available). The plates are then incubated at room temperature for 60 minutes. Kinase-Glo Plus reagent is added (2ul) and plates incubated for 10 minutes, before being transferred to a ViewLux high-throughput CCD imager (PerkinElmer) wherein single end-point measurements of luminescence are acquired using a clear filter. All reagents are diluted in an assay buffer consisting of 100mM TEA (pH 7.6), 5mM MgCl2 and 0.01% Tween-20.
Further: nearly all actives have a fitted effect of over 60% in size.

Chain of Phosphoglycerate kinase, glycosomal (Trypanosoma brucei brucei) (P07378 whole entry, looked up): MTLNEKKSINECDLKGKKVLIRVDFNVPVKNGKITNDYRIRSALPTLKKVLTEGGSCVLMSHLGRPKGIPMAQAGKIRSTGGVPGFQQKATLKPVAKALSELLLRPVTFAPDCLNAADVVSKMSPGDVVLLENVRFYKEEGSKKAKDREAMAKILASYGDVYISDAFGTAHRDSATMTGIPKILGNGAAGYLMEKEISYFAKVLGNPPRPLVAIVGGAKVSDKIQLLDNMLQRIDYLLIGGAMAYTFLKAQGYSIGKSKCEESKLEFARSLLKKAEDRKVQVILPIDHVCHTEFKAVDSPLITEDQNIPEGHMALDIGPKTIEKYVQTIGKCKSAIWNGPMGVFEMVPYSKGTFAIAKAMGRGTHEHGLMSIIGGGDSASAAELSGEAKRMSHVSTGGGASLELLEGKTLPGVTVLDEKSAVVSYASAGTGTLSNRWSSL

Potency, inactive:
CCOc1ccc(OCC)c(NC(=O)CN(c2ccc(C)cc2)S(=O)(=O)c2c(C)n[nH]c2C)c1, Cc1ccc(NC(=O)c2cn3c4c(ccc(Cl)c4c2=O)OC(C)C3)cc1C (stereo not given), O=C(NCc1ccc(F)cc1)c1ccc(Cn2c(SCc3ccc(F)cc3)nc3cccnc32)cc1, O=C(Cn1c(=O)n(Cc2ccccc2)c(=O)c2sc3ccccc3c21)Nc1ccccc1F, CCc1cccc(NC(=O)CN(c2ccc(C)c(C)c2)S(=O)(=O)c2ccsc2C(=O)OC)c1, COc1ccccc1CNC(=O)CCCn1c(=O)c2ccccc2n(CC(=O)Nc2ccc(C)cc2Cl)c1=O, CC(C)Cn1c(-c2ccc(S(=O)(=O)N3CCOCC3)cc2)csc1=Nc1cc(Cl)ccc1Cl, COc1ccc(-c2noc(CSc3nnc(-c4ccccc4)n3-c3ccc(F)cc3)n2)c(OC)c1, CC(=O)c1ccc(NC(c2ccc(F)cc2)c2nnc(-c3ccccc3)o2)cc1 (stereo not given), CCOc1ccccc1NC(=O)c1ccc2c(c1)CCN2S(=O)(=O)c1ccc(C)cc1, COc1ccc(OC)c(-c2nc(C(N)=O)c3c(n2)n(-c2ccc4c(c2)OCO4)c(=O)n3C)c1, CCN(Cc1ccccc1)C(=O)c1cn(-c2cccc(OC)c2)c(=O)c2ccccc12, Cc1ccc(N(CC(=O)NCC(C)c2ccccc2)S(=O)(=O)N(C)C)cc1 (stereo not given), Cc1cc(C)cc(NC(=O)CSc2oc(-c3ccccc3)nc2S(=O)(=O)c2ccc(Cl)cc2)c1, COc1ccc2c(c1)C=C(C(=O)NCc1cc(Br)ccc1OC)CO2, COc1ccccc1CNC(=O)c1ccc(NC(=O)N2CC(C)Sc3ccccc32)cc1 (stereo not given), CCCS(=O)(=O)c1ncc(Cl)c(C(=O)Nc2scc(-c3ccccc3)c2C(=O)OCC)n1, COC(=O)c1ccccc1NC(=O)C(Cc1ccccc1)N1Cc2ccccc2C1=O (stereo not given), Cn1c(=O)c2c(SCC(=O)N3CCc4ccccc43)nc(-c3ccc(Cl)cc3)nc2n(C)c1=O, Cc1ccccc1C(=O)Nc1nnc(S(=O)(=O)N(C)c2ccc(Cl)cc2)s1, CC1=Nc2cc(C(=O)NCc3ccc(C)cc3)ccc2Sc2ccc(Cl)cc21, CC1=C(c2ccc(Cl)cc2)S(=O)(=O)N=C1N1CCN(c2cc(C)ccc2C)CC1, O=C(NCc1ccccc1Cl)C1=Cc2cc(Br)ccc2OC1, Cc1ccc(-c2nc(Cn3c(=O)cc(-c4ccccc4)c4c(C)nn(C)c43)c(C)o2)cc1, CN1c2ccc(Cl)cc2-c2nc(SCC(=O)Nc3cc(F)ccc3F)ncc2S1(=O)=O, Oc1ccccc1-c1nc2ccc(Cl)cn2c1Nc1ccc2c(c1)OCCO2, Cc1ccc(C2CCN(C(=O)c3cnn(-c4ccccc4Cl)c3C3CCN(C(=O)OC(C)(C)C)CC3)C2)cc1 (stereo not given), Cc1c(Cl)cccc1NC(=O)C(=O)NCCc1csc2nc(-c3ccccc3F)nn12, CCOc1ccccc1CNCc1c(C(=O)O)c(C)n(Cc2ccc(C)cc2)c1C, Cc1cc(C)c(NC(=O)c2cc3sc(Cl)cc3n2C)c(C)c1, COc1cccc(OCCn2c(-c3ccc(Br)cc3)nc3ccccc3c2=O)c1, CCCCNc1ccc(-c2nc(-c3ccncc3)no2)cc1[N+](=O)[O-], NC(=O)[C@H]1CC2(CC(c3cccc(NC(=O)[C@H]4CCC(=O)N4)c3)=NO2)CN1C(=O)c1ccccc1C(=O)c1ccccc1 (stereo not given in full), COc1cccc(NC(=O)CN2C(=O)c3ccccc3Sc3ncccc32)c1, COc1ccc(SCc2cc(=O)c3ccc(C)c(C)c3[nH]2)cc1, CCCN(CCC)C(=O)C(Cc1ccccc1)NS(=O)(=O)c1ccc2c(c1)c(=O)n(C)c(=O)n2C (stereo not given), CCCSc1nc2sc3c(c2c(=O)n1-c1cccc(Br)c1)CC(C)(C)OC3, O=C(COc1ccc(Cl)cc1)Nc1ccc(-c2nc3cc(Cl)ccc3o2)c(O)c1, COc1cccc(NC(=O)c2ccc3nc(CCc4ccccc4)oc3c2)c1, COc1ccccc1CNC(=O)c1ccc(-n2c(C)cc3c2CCCC3)cc1, Cc1c(C(=O)N(C)C)sc2c1c(=O)n(-c1ccc(F)cc1)c(=O)n2CC(=O)N(C)c1ccccc1, Cc1ccc(-c2onc(C)c2C)cc1S(=O)(=O)Nc1ccccn1, O=C(NCCCO)C(=O)Nc1c2c(nn1-c1ccccc1)CSC2, CC(C)(C)c1ccc(OCC(=O)N2CCC(c3nc4ccccc4s3)CC2)cc1, Cc1ccccc1CNC(=O)c1ccc(NC(=O)N2CCCCc3ccccc32)cc1, Cc1nn2c(=O)cc(COC(=O)c3cccc(NC(=O)COc4ccccc4Cl)c3)nc2s1, CC(C)Cn1c(=O)c2ccccc2n2c(CCC(=O)N3CCN(c4cccc(Cl)c4)CC3)nnc12, Cc1cc(Br)ccc1NC(=O)Cn1cnc2sc(C)c(S(=O)(=O)N3CCN(C)CC3)c2c1=O, CC(C)Oc1ccc(CNC(=O)C2CCN(c3nc4ccccc4n(C)c3=O)CC2)cc1, COc1ccc(-c2nc(Cn3c(=O)cc(C)c4c(C)nn(-c5ccccc5)c43)c(C)o2)c(OC)c1, Cc1ccc(CNC(=O)CCNS(=O)(=O)c2ccc3c(c2)oc(=O)n3C)cc1, CCCCOc1ccc(NC(=O)c2cc3c(n(-c4ccc(Cl)cc4)c2=O)CCCC3=O)cc1, COc1ccccc1CNC(=O)NCc1noc2ccc(C)cc12, CCc1ccccc1NC(=O)c1cnn(-c2ccc(F)cc2)c1C1CCNCC1, COc1ccccc1CNC(=O)c1ccccc1NC(=O)c1nsc2ccccc12, COc1ccc(-c2nc3nc(C)cc(C)n3c2Nc2c(C)cccc2C)cc1, NC1=NC(c2cc(F)cc(F)c2)n2c(nc3ccccc32)N1 (stereo not given), CCCN1CCN(CCCNC(=O)c2cnn(-c3ccc(C)cc3)c2-n2cccc2)CC1, CCc1nnc2c3ccccc3nc(N3CCN(c4ccc(C)cc4C)CC3)n12, CCc1cccc(-n2nnc(-c3nsc(NC(=O)c4ccc(C)cc4)n3)c2C)c1, CCOc1ccccc1NC(=O)Cn1c2ncccc2c(=O)n1-c1ccc(C)c(C)c1, CCOc1ccc(CCNC(=O)c2c(C)oc3ncn(C)c(=O)c23)cc1, CCOc1ccccc1NC(=O)Cn1c(=O)n(Cc2ccco2)c(=O)c2sc3ccccc3c21, Cc1oc(-c2ccccc2F)nc1CN1CCC(C(=O)NCCc2ccc(Cl)cc2)CC1, CCOC(=O)C1CCCN(S(=O)(=O)c2cc(-c3cc(C)no3)ccc2OC)C1 (stereo not given), COc1ccccc1CNC(=O)CCn1c(=O)c2ccccc2n(CC(=O)Nc2ccc(Br)cc2F)c1=O, CCC(=O)N1CCc2cc(S(=O)(=O)NC(CC(C)C)C(=O)NCCc3cccc(C)c3)ccc21 (stereo not given), CSc1ccc(CCNC(=O)c2cc(C)nc3c2c(C)nn3-c2cccc(F)c2)cc1, O=C(COc1ccc(Cl)cc1)N(Cc1ccco1)Cc1ccco1, NS(=O)(=O)c1ccc(NC(=O)C(=O)Nc2ccc3nc4n(c(=O)c3c2)CCCCC4)cc1, COC(=O)c1c(NC(=O)C(C)Oc2ccc(Cl)c(C)c2)sc(C)c1C (stereo not given), CCOc1cccc(NC(=O)CSc2ncc(-c3ccc(Cl)cc3)[nH]2)c1, CCOc1ccc(-n2nc3ccc(NC(=O)c4ccc(OC)c(Cl)c4)cc3n2)cc1, O=C(/C=C/c1cn(CC(O)CN2CCc3ccccc32)c2ccccc12)c1ccc(Br)cc1 (stereo not given), COc1ccc(NC(=O)CCNS(=O)(=O)c2ccc3c(c2)CCCC(=O)N3)cc1Cl, O=C(Nc1ccc(F)cc1F)c1cnn(-c2ccc(F)cc2)c1-n1cccc1, O=C1CCCc2cc(S(=O)(=O)N3CCCC(C(=O)NCc4ccccc4)C3)ccc2N1 (stereo not given), Cc1ccc2nc(-c3ccc(O)cc3)c(Nc3ccc4c(c3)OCO4)n2c1, Cc1nn2c(=O)cc(COC(=O)c3ccccc3NC(=O)COc3ccccc3C)nc2s1, Cc1cccc(N2CCN(c3c(CN4CCCC4)c(=O)oc4ccccc34)CC2)c1C, COc1cc(C(=O)NCC(c2ccc(Cl)cc2)N2CCOCC2)cc(OC)c1OC (stereo not given), COc1cc(CNC(=O)c2cc3n(n2)CCCN(Cc2cccc(F)c2)C3=O)cc(OC)c1OC, CCCN(CCC)CCNC(=O)c1ccc2c(c1)NC(=O)C(CS(=O)(=O)Cc1cccc(Br)c1)N2 (stereo not given), CC1=C(C(=O)OCC(C)C)C(c2ccc(OCc3ccccc3)cc2)N2C(=O)CCSC2=N1 (stereo not given), CCCC(=O)Nc1cc(C(=O)NCc2ccc(OC)cc2)ccc1S(=O)(=O)c1ccc(Cl)cc1, CCCCc1nn2c(=O)cc(COC(=O)c3ccc(NC(=O)c4ccccc4C)cc3)nc2s1, Cc1ccc(OCCSc2nc(-c3cccs3)nc3cc(=O)[nH]n23)cc1Cl, O=C(Cn1c(-c2cccs2)cc2ccccc21)NCCc1ccc(Cl)cc1, CCc1cccc(NC(=O)CSc2nccn2C)c1, CCn1c2ccccc2c2nnc(SCC(=O)O)nc21, Cc1cc(C)c(/C=C/c2onc(C)c2S(=O)(=O)N2CCC(C(=O)Nc3ccc(Cl)cc3C)CC2)c(C)c1, CCc1nnc(SCC(=O)Nc2cc(OC)ccc2OC)nc1CC, Cc1sc(C2C(C#N)=C(N)N(c3cccc(Cl)c3)C3=C2C(=O)CCC3)cc1CN1CCOCC1 (stereo not given), CCOc1ccc(N(C)S(=O)(=O)c2cc(-c3cnc(C)o3)ccc2OC)cc1, O=C(C1CCCN(S(=O)(=O)c2cccc3nonc23)C1)N1CCN(c2ccccc2F)CC1 (stereo not given)
